Source: PubChem BioAssay AID463173 (ICCB-Longwood Screening Facility, Harvard Medical School, 2010)
Screen size: about 52,000 compounds; about 4,300 (8.3%) were called active. This excerpt belongs to a sample that is enriched for actives. Unmarked numbers belong to inactive results. No stated cut-off is given here; in the data, active means survival mostly below about 52% (no sharp cut-off); inactive means mostly above about 56%.

Each compound was assayed on DeltatarO mutant (assay: S. aureus survival, RN4220 and DeltatarO strains – OD600, teichoic acid synthesis inhibitors, primary screen (AID 463173)). Details: S. aureus RN4220 wild type/DeltatarO growth, OD600, 18 h, hits give low values, screened at 18.75 µg/mL (by protocol).
In the case of `Cc1ccc(OCC(=O)Nc2cccc3ccc(C)nc23)c(C)c1`, the survival is reported as 62%. `Cc1cc(C)c(NC(=O)Cn2c(=O)oc3cc(S(=O)(=O)N4CCCCCC4)ccc32)c(C)c1` gave a survival of 83%. In the case of `O=C(Nc1ccc(N2CCN(CCOc3ccc(Cl)cc3)CC2)c(C(=O)O)c1)c1ccc(F)cc1`, the survival is reported as 20% (active). `Cc1ccc(CNC(=O)c2nc(SCc3ccc(C)cc3)ncc2Cl)cc1` showed a survival of 99%. Work on `CCn1nc(C)c(CCN(C)C(=O)Nc2ccc(C)c(Cl)c2)c1C` yielded a survival of 88%. `COc1ccc(C(=O)Nc2nc3n(n2)C(c2ccc(Cl)cc2)C=C(c2ccccc2)N3)cc1OC` (stereo not drawn) gave a survival of 59%. In the case of `Cc1ccccc1C(=O)Nc1sc2c(c1C(=O)N1CCCCC1)CCC(C(C)(C)C)C2` (stereo not drawn), the survival is reported as -2% (active). `CCCc1ccc(OCC(=O)Nc2sc(C(=O)OCC)c(C)c2C(=O)OCC)cc1` was tested, and the survival was 82%. For `COc1ccc(-c2nnc(SCC(=O)NC3CCCC3)nc2-c2ccc(OC)c(OC)c2)cc1OC`, the survival was 47% (active). Work on `COc1ccc(CCNC(=O)c2cc(=O)[nH]c3ccc(S(=O)(=O)N4CCCCC4C)cc23)cc1OC` (stereo not drawn) yielded a survival of 117%. `COc1ccc(N(C)C(=O)c2cn(C)c(=O)c3cc(OC)c(OC)cc23)cc1` was tested, and the survival was 177%. `Cc1cc(-c2ccc(S(=O)(=O)NCc3ccccc3Cl)s2)on1` was tested, and the survival was 128%. `O=S(=O)(c1ccc2[nH]c3c(c2c1)CCCCC3)N1CCN(c2ccccc2)CC1` was tested, and the survival was 91%. `Nc1nnc2c(n1)[nH]c1ccccc12` showed a survival of 81%. With `CC(C)Nc1nc(Cl)nc(NNC(=O)C(C)Oc2ccccc2)n1` (stereo not drawn) the survival was 93%. `CCOC(=O)C1CCN(c2nc3c(S(=O)(=O)c4ccc(Br)cc4)nnn3c3ccsc23)CC1` was tested, and the survival was 76%. Compound `Cc1ccc(Cn2c(C(=O)O)c(CNCCc3cccs3)c3ccc(C)cc32)cc1` has a survival of 82%. Work on `CCn1c(NC(C)=O)nc2ccccc21` yielded a survival of 85%. `CN1CCN(C2(CNC(=O)c3ccc([N+](=O)[O-])cc3)CCCCC2)CC1` showed a survival of 102%. With `CCn1cc(C(=O)O)c(=O)c2cc(F)c(N3CCN(C(=O)c4ccccc4F)CC3)cc21` the survival was 3% (active). `CCn1ccc2cc(S(=O)(=O)N3CCC(C(=O)NCCc4ccccc4)CC3)ccc21` showed a survival of 102%. For `CCCOc1ccc(C(=O)Nc2cccc(-c3nc4ccccc4[nH]3)c2)cc1`, the survival was 28% (active). `CCC(C)NC(=O)c1cc2n(n1)CCCN(Cc1ccc(C)cc1)C2=O` (stereo not drawn) was tested, and the survival was 74%. With `Cn1c(=O)n(CCc2ccccc2)c(=O)c2c1nc1n2CCN1c1ccc(Cl)cc1` the survival was 76%. For `COc1ccc(-c2noc(CCC(=O)N(C)c3cc(Cl)ccc3OC)n2)cc1`, the survival was 26% (active). Compound `COc1ccc(C(=O)NCCSc2ccccn2)cc1` has a survival of 78%. In the case of `COC(=O)c1[nH]c2ccc(F)cc2c1N`, the survival is reported as 98%. `O=C(COc1ccccc1-c1nc(-c2ccccc2)no1)Nc1cccc([N+](=O)[O-])c1` was tested, and the survival was 34% (active). In the case of `CC(C)c1cc(C(=O)NCc2ccccc2)no1`, the survival is reported as 54%. In the case of `Cc1cc(N2CCCCC2)nc2ccc(NC(=O)c3cccc(F)c3)cc12`, the survival is reported as 83%. `CC(C)Oc1ccc(CNC(=O)Cn2c(=O)oc3ccccc32)cc1` gave a survival of 77%. `CCOC(=O)c1ccc(NC(=O)Nc2cc3c(cc2N2CCCC2)n(C)c(=O)n3C)cc1` gave a survival of 82%. For `COc1ccc2nc(-c3ccc(N)cc3)[nH]c2c1`, the survival was 58%. With `O=S(=O)(NCc1ccc(F)cc1)c1ccc2[nH]c3c(c2c1)CCCCC3` the survival was 61%. `CCC1=NN(C(=O)c2ccccc2O)C(O)(c2ccccc2)C1` (stereo not drawn) was tested, and the survival was 1% (active). `COC(=O)c1c(NC(=O)CCCOc2cccc(C)c2)sc2c1C(C(=O)OC)CC2` (stereo not drawn) was tested, and the survival was 0% (active). Work on `Cn1c(=O)n(C)c2cc(CNCc3ccccc3)ccc21` yielded a survival of 88%. For `Cc1cccc(CN2C(=O)c3ccccc3Sc3ccc(C(=O)NCc4ccco4)cc32)c1`, the survival was 102%. Work on `CCOc1ccc(C(=O)Nc2ccc(OCc3cc(=O)n4cccc(C)c4n3)cc2)cc1` yielded a survival of 55%. `Cc1ccc(CN2C(=O)c3ccccc3Sc3ccc(C(=O)NCc4ccco4)cc32)cc1` was tested, and the survival was 81%. Work on `COCCNC(=O)CSc1nc(-c2ccc(C)cc2)[nH]c1-c1ccc(OC)cc1` yielded a survival of 84%. For `CCOC(=O)c1oc2ccccc2c1CN(C)CCc1ccccc1`, the survival was 70%. Work on `O=C(COc1ccccc1)N(Cc1cccnc1)c1nc2c(F)cc(F)cc2s1` yielded a survival of 84%. `COc1ccc(CNC(=O)CSCc2cnn(-c3ccccc3)c2-n2cccc2)cc1OC` gave a survival of 106%. Compound `Cc1ccc(-c2nc3n(n2)C(c2ccccc2Cl)C=C(c2ccc(Cl)cc2)N3)cc1` (stereo not drawn) has a survival of 95%. `COc1ccc(-c2nc3ccc(NS(C)(=O)=O)cc3o2)cc1` gave a survival of 77%. `Cc1ccc(Cl)cc1NC(=O)CCC(=O)NCc1ccco1` was tested, and the survival was 74%. Compound `c1ccc(Nc2nc(-c3ccncc3)cs2)cc1` has a survival of 100%. With `CCC1CCCCN1CC(=O)Nc1cc(C)c2c(=O)oc3ccccc3c2n1` (stereo not drawn) the survival was 98%. For `CCOc1ccc(-n2ccn3c(CC(C)CC(=O)O)nnc3c2=O)cc1` (stereo not drawn), the survival was 182%. For `COc1ccc(CSc2nc3ccncc3n2CC(=O)Nc2cc(C)cc(C)c2)cc1`, the survival was 60% (active). With `CCOc1ccc(S(=O)(=O)N2CCC(N3CCN(Cc4ccc(C)cc4)C(=O)C3=O)CC2)cc1` the survival was 77%. Work on `O=C(Nc1ccc(NC(=O)c2ccccc2F)cn1)c1ccco1` yielded a survival of 82%. `COc1ccccc1NC(=O)C1=C(C)Nc2nc3ccccc3n2C1c1cccc(OC)c1OC` (stereo not drawn) gave a survival of 70%. `COc1ccc(Cl)cc1NC(=O)CSc1cc(C)[nH]c(=O)n1` gave a survival of 80%. `Cc1ccc(-n2ncc(C(=O)N3CCN(C4CCCCC4)CC3)c2C2CCN(C(=O)OC(C)(C)C)CC2)cc1C` showed a survival of 85%. In the case of `CCS(=O)(=O)c1nnnn1-c1ccccc1`, the survival is reported as 9% (active). `CC1CCN(c2nc(N3CCCCC3)nc(N3CCCCC3)n2)CC1` showed a survival of 62%. `COc1ccccc1-n1c(=O)c2c3c(sc2n(Cc2ccccc2F)c1=O)CN(C(C)=O)CC3` showed a survival of 120%. With `COc1ccc(CNC(=O)c2cc3c(=O)n(C)c4ccccc4c3n2C)cc1` the survival was 89%. In the case of `CCOC(=O)C1CCCN(C(=O)c2ccc(-n3ccc4ccccc43)s2)C1` (stereo not drawn), the survival is reported as -1% (active). `COc1ccc2c(c1)CC(NC(=O)Nc1ccc(Br)c(C)c1)CO2` (stereo not drawn) gave a survival of 75%. For `CCOC(=O)C1CCCN(C(=O)Cn2ncc3c4ccccc4n(C)c3c2=O)C1` (stereo not drawn), the survival was 121%. `COc1ccc(S(=O)(=O)N(CCc2ccccc2)CC(N)=O)cc1` gave a survival of 88%. For `COc1ccc(CNC(=O)c2cc3c(s2)-c2c(C)cccc2OC3)cc1`, the survival was 87%. Compound `COc1cccc(N2CCN(C(=O)c3cnc4c(-c5ccccc5)c(C)nn4c3C)CC2)c1` has a survival of 87%. Compound `Cc1ccc(NCc2cccn2-c2nnc(N3CCCCCC3)s2)cc1` has a survival of 78%. Compound `COc1ccc(OCCn2nnc3sc4c(c3c2=O)CCCC4)cc1` has a survival of 83%. Compound `O=c1c2ccccc2nc2sc(Nc3cccc(C(F)(F)F)c3)nn12` has a survival of 86%. `CN(Cc1ccccc1)C1CCNCC1` showed a survival of 90%. Compound `Cc1ccc(C(=O)c2cn(Cc3ccccc3)c3ccccc3c2=O)cc1` has a survival of 75%. In the case of `COc1ccccc1C(O)(C(=O)NNc1cccc(Br)n1)c1ccccc1OC`, the survival is reported as 73%. `COc1ccccc1Cn1cc(C(=O)c2ccc(Cl)cc2)c(=O)c2cc3c(cc21)OCCO3` showed a survival of 83%. `COc1ccccc1NC(=O)Cn1c(=O)n(-c2cccc(C(C)=O)c2)c(=O)c2c3c(sc21)CN(C(C)=O)CC3` gave a survival of 89%. Compound `Cc1ccc(C)c(NC(=O)CSc2nc3ccccc3nc2N2CCOCC2)c1` has a survival of 85%. In the case of `Cc1ccccc1OCC(=O)Nc1ccccc1C(=O)OCc1cc(=O)n2c(C)csc2n1`, the survival is reported as 94%. `CCCNC(=O)c1ccc(Cn2c(=O)c3cccn3c3cccnc32)cc1` was tested, and the survival was 52%. `Cc1cc(C)cc(NC(=O)CCCn2c3ccccc3c(=O)c3ccccc32)c1` was tested, and the survival was 42% (active). `O=C(CCn1c(=O)c2cccn2c2cccnc21)NCc1ccccc1F` was tested, and the survival was 100%. In the case of `Cc1nc(C)c(-c2ccc(SCC(=O)Nc3ccc(Cl)c(Cl)c3)nn2)s1`, the survival is reported as 46% (active). `O=C(O)c1cc2nc3c(c(C(F)(F)F)n2n1)CCC3` showed a survival of 89%. `CCOc1ccc(OCC)c(NC(=O)C2CCCN(S(=O)(=O)c3ccc(C)cc3)C2)c1` (stereo not drawn) gave a survival of 60%. Work on `CN1C(=O)CSC1=Nc1cccc(C(=O)O)c1` yielded a survival of 89%. In the case of `Cc1ccc(S(=O)(=O)c2nc(-c3ccco3)oc2SC(C)c2ccccc2)cc1` (stereo not drawn), the survival is reported as 45% (active). For `Cc1ccsc1CN(C(=O)COc1ccc(Cl)cc1)C1CCS(=O)(=O)C1` (stereo not drawn), the survival was 86%. `Cc1ccc2nc(-c3ccc(C)o3)c(Nc3ccc4c(c3)OCCO4)n2c1` gave a survival of 72%. `COc1cc(NC(=O)N2CCSc3ccccc32)cc(OC)c1OC` was tested, and the survival was 52% (active). `CCOC(=O)Cn1nnnc1CN(Cc1cc2c(C)ccc(C)c2[nH]c1=O)C1CCCCC1` gave a survival of 88%.
